Results filed as inconclusive are left out. A call without a number means that no potency is given here. Activity calls are given as the source filed them. The call rests on the fitted dose curve; in most records, active means well fitted inhibition curve with a large enough effect; inconclusive means small, poorly fitted or top-dose-only effect; inactive means flat fitted curve, though single readings scatter.
target: Voltage-gated inwardly rectifying potassium channel KCNH2 (Homo sapiens) (UniProt Q12809); assay: qHTS Assay for Small Molecule Inhibitors of the Human hERG Channel Activity (AID 588834); settings: U2OS BacMam hERG, FluxOR thallium flux fluorescence; series mostly up to 92.2 µM;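 further: top concentration of the series differs between compounds; lower thallium flux fluorescence means stronger hERG block; nearly all actives have a fitted effect of over 50% in size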
Sequence (Q12809 whole entry, looked up): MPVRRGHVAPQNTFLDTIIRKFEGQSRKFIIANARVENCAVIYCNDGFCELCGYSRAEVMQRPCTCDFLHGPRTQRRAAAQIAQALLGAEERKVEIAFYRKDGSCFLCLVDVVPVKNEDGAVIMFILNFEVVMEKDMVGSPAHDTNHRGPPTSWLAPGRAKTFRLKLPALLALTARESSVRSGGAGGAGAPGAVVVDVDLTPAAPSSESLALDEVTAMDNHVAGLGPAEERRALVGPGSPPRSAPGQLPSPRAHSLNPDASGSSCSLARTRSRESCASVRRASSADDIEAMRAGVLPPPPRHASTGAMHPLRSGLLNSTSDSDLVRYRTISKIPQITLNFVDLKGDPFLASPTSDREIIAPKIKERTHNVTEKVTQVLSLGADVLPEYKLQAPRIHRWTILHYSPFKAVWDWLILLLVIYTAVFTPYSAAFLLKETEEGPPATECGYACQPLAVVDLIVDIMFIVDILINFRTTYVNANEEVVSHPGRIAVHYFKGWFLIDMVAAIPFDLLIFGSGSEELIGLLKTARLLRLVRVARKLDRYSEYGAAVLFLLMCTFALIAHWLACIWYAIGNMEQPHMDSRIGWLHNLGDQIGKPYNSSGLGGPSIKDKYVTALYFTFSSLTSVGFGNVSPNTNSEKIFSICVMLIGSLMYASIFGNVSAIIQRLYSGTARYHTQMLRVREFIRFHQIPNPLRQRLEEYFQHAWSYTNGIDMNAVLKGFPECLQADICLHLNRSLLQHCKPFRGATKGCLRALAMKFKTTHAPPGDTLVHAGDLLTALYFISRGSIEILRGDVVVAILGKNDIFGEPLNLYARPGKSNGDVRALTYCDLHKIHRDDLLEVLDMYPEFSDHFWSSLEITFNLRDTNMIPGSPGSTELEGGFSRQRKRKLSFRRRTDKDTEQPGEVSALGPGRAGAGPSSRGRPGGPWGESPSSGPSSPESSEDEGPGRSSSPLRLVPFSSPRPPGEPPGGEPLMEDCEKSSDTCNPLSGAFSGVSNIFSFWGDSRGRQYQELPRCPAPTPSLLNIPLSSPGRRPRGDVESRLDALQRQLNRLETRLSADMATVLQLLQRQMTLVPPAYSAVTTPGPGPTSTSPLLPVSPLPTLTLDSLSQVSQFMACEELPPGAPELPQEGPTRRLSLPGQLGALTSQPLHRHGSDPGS
Source text: NIH Chemical Genomics Center [NCGC]
National Institutes of Environmental Health Sciences [NIEHS]
National Toxicology Program [NTP]
We have developed a 1536-well cell-based assay for quantitative high throughput screening (qHTS) to determine in vitro hERG channel blockage as a measure of cardio toxicity with small molecules. This particular assay uses the U2OS cell line which is derived from human osteosarcoma.
NCGC Assay Protocol Summary:
HERG assay (FluxORTM thallium flux assay) was initially developed by Invitrogen/Molecular Probes, and then miniaturized into 1536-well plate in a homogeneous format by NCGC. This assay measures the activity of potassium channel using thallium dye (FluxOR) flux as surrogate measurement for potassium into the cells with a FDSS-7000 kinetic plate reader (Hamamatsu Corp., Hamamatsu City, Japan). The hERG ion channel is transduced into mammalian cells (U2OS) using a baculovirus (Bacmam) construct harboring the hERG K+ ion channel. So far we screened LOPAC1280 library (Sigma), the NTP collection of 1408 compounds, and the NCGC Pharmaceutical Collection (NPC), in which many well defined HERG blockers are present. The rank order potencies of many of these compounds are similar to that of other HERG assays (membrane potential, Rb+ flux, patch clamp, etc). This quick and homogeneous assay is also found to be sensitive, specific, and robust.
Using the FluxORTM thallium flux assay, the activity of potassium channel using thallium dye (FluxOR) flux as surrogate measurement for potassium into the cells was measured in the U2OS cell line transduced with hERG K+ ion channel using a baculovirus (Bacmam) using Opti-MEM medium (Invitrogen) containing 2% fetal calf serum (FCS, HyCone) following loading buffer addition, compound treatment for around 10 minutes and finally adding stimulation buffer. The assay was performed in black clear Kalypsys 1536-well plates. In the screen, Astemizole was used as positive controls. Library compounds were measured for their ability to cause hERG channel blockage in the cell line, as reflected by a decrease in fluorescence intensity, in a concentration-dependent manner. […] AC50 values were determined from concentration-response data modeled with the standard Hill equation.
qHTS protocol for hERG-U2OS cellular assay
[Step] [Parameter] [Value] [Description]
1. Day 1: Replace medium in 70-80% confluent T225 flask with 2.5 mL of hERG-BacMam virus plus 12.5 mL of phosphate buffered saline (PBS) (corresponding roughly to a multiplicity of infection ratio of 100 virus particles/cell)
2. Incubation: 4 hrs @ room Temperature in Dark
3. Reagent; Remove virus; wash once with 25 ml DPBS
4. Reagent; 35 ml culture medium
5. Incubation; 37 °C overnight
6. Day2: Reagent; 3 uL; 2000 U2OS cells/well
7. Time; 4 hr; 37 °C incubation
8. Loading buffer; 1 uL; 0.7X;
9. Incubation: 1hr @ RT in Dark.
12. Time; 10min; 37 °C incubation
13. Read fluorescence Intensity on FDSS for 10 Sec with 1 sec interval
14. Reagent; 1 uL; stimulation buffer
15. Read fluorescence Intensity on FDSS for 2 min with 1 sec interval
16. Detection; Fluorescence Intensity; FDSS

How did the Potency turn out when `CC(=O)OC(C)=O` was run?
Its Potency is “inactive”.

`CC(=C/C=C/C(C)=C/C=C/C=C(C)/C=C/C=C(C)/C=C/C(=O)O)/C=C/C(=O)O` was tested. Which Potency did it give?
The Potency was “inactive”.

For `FB(F)F`, which Potency is on record?
Its Potency is “inactive”.

For `Cc1ccc(C#N)cc1`, which Potency is on record?
Its Potency is “inactive”.

For `CCOC(=O)C(C)C(C)=O` (stereo not given), which Potency is on record?
The Potency was “inactive”.

With `COc1cccc2sc(N)nc12` as the compound, how does the Potency read?
The Potency was “inactive”.

How did the Potency turn out when `O=Cc1ccc(C(=O)O)cc1` was run?
The Potency was “inactive”.

Which Potency does the source give for `C=CC(=O)OCCCC` here?
Its Potency is “inactive”.

With `CC(C)=CCl` as the compound, how does the Potency read?
The Potency was “inactive”.

`CCOCCO` was tested. Which Potency did it give?
Its Potency is “inactive”.

With `O=C(O[C@@H](C(=O)O)[C@@H](OC(=O)c1ccccc1)C(=O)O)c1ccccc1` as the compound, how does the Potency read?
The Potency was “inactive”.

For `CN(C)c1cccc(O)c1`, which Potency is on record?
The Potency was “inactive”.

Which Potency does the source give for `BrC/C=C/CBr` here?
The Potency was “inactive”.

For `Nc1ccc([N+](=O)[O-])c(N)c1`, which Potency is on record?
Its Potency is “inactive”.

`CC(C)Cc1nccs1` was tested. Which Potency did it give?
Its Potency is “inactive”.

Which Potency does the source give for `CC(=O)c1cc(C)oc1C` here?
Its Potency is “inactive”.

`Oc1cccc(Nc2ccccc2)c1` was tested. Which Potency did it give?
The Potency was “inactive”.

For `CC(C)(O)C(=O)O`, which Potency is on record?
The Potency was “inactive”.

For `ClC/C=C/CCl`, which Potency is on record?
The Potency was “inactive”.

For `CCCCC(C=O)CC` (stereo not given), which Potency is on record?
The Potency was “inactive”.

How did the Potency turn out when `CCCCN(CCO)CCCC` was run?
Its Potency is “inactive”.

For `CCCCOCCOCCSC#N`, which Potency is on record?
The Potency was “inactive”.

For `Cc1ccc([N+](=O)[O-])c(N)c1`, which Potency is on record?
The Potency was “inactive”.

Which Potency does the source give for `Clc1cc(Cl)cc(Cl)c1` here?
The Potency was “inactive”.

How did the Potency turn out when `O=[N+]([O-])c1cccc(C(F)(F)F)c1` was run?
The Potency was “inactive”.

How did the Potency turn out when `OCCO` was run?
The Potency was “inactive”.

How did the Potency turn out when `CC(C)=CCC/C(C)=C/C=O` was run?
The Potency was “inactive”.

How did the Potency turn out when `NC(=O)CCCCC(N)=O` was run?
The Potency was “inactive”.

How did the Potency turn out when `CC/C(C)=N/O` was run?
The Potency was “inactive”.

`Cc1cccc([N+](=O)[O-])c1C(=O)O` was tested. Which Potency did it give?
The Potency was “inactive”.

For `CCN(CC)c1cccc(O)c1`, which Potency is on record?
The Potency was “inactive”.

How did the Potency turn out when `Cc1cccc(C(=O)O)c1` was run?
Its Potency is “inactive”.

Which Potency does the source give for `CC(=O)c1cccc([N+](=O)[O-])c1` here?
The Potency was “inactive”.

Which Potency does the source give for `CC(N)CN` (stereo not given) here?
Its Potency is “inactive”.

With `O=C1OC(=O)c2c(Cl)c(Cl)c(Cl)c(Cl)c21` as the compound, how does the Potency read?
Its Potency is “inactive”.

Which Potency does the source give for `Clc1ccccn1` here?
Its Potency is “inactive”.

Which Potency does the source give for `C=CCCCC` here?
The Potency was “inactive”.

For `CCCCOCCOCCOCCCC`, which Potency is on record?
Its Potency is “inactive”.

Which Potency does the source give for `O=C1CCCCC1` here?
Its Potency is “inactive”.

With `CC/C=C1/OC(=O)c2ccccc21` as the compound, how does the Potency read?
The Potency was “inactive”.

Source: PubChem BioAssay (NCATS)
